Results: PubChem BioAssay AID853 (Columbia University Molecular Screening Center, 2007)
Among all 47,000 compounds or so, about 200 (0.43%) were called active. Inconclusive results (about 1%) are left out. The sample holds actives, similar compounds and a random draw of the others, so the mix is not that of the screen.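 How the source made its calls: active means inhibition of aggregate fluorescence above about 70%, also judged a hit by eye on the cell image (limit read from the data, passing the limit was not always enough); inconclusive means no rule stated for this call; inactive means not judged a hit on image review.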

Assay: removal of polyQ htt aggregates in HeLa – imaging, HeLa Exon1htt(103Q)mCFP, confocal imaging, primary screen (AID 853);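 further: cells exposed to compound for three days before fixation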
Settings: aggregate imaging, at 1.5 µM; fraction fluorescence in grains: measured here: aggregate grain fluorescence fraction, stronger effect = lower value; inhibition: stronger effect = higher value, zero = plate's median compound well

Row | Compound | fraction fluorescence in grains | inhibition
1 | CN(C)/C=C(\C#N)C(=O)c1cccnc1Oc1cccc(F)c1 | 38.8 | -0.9% (inactive)
2 | Cn1c(NC(=O)c2ccc3c(c2)OCO3)cc(=O)n(C)c1=O | 24.1 | 28.1% (inactive)
3 | Cc1c(NC(=O)c2cc(-c3ccc(Cl)s3)nc3ccccc23)c(=O)n(-c2ccccc2)n1C | 26.1 | 21.8% (inactive)
4 | CC(C)c1ccc(NC(=O)CCN2C(=O)c3ccc([N+](=O)[O-])cc3C2=O)cc1 | 13.6 | 55% (inactive)
5 | Cc1nnc(SCC(=O)N2CCN(c3ccccc3)CC2)n1-c1ccccc1 | 45.5 | -15% (inactive)
6 | CCN(CC)c1ccc(NC(=O)c2ccc(Cl)nc2)cc1 | 60.1 | -95.5% (inactive)
7 | COc1ccc(-n2c(C)csc2=S)cc1 | 15.4 | 22.6% (inactive)
8 | CCSc1nnc(NC(=O)Cc2ccccc2OC)s1 | 52.6 | -25.1% (inactive)
9 | Cn1c(CO)cnc1SCc1ccccc1 | 10.9 | 71.7% (active)
10 | O=C(CSc1nnc(-c2cccnc2)n1CCc1ccccc1)NCc1ccccc1 | 34.5 | -83.7% (inactive)
11 | Cc1ccc(-c2cnc(NC(=O)CCC(=O)N(C)Cc3ccccc3)n2C)cc1 | 44.1 | -11.1% (inactive)
12 | CC(=O)c1cccc(NC(=O)c2ccncc2)c1 | 33.8 | 20.4% (inactive)
13 | Cc1cc(-c2ccccc2)nc(N2CCC(C(=O)NC34CC5CC(CC(C5)C3)C4)CC2)n1 | 31 | 21.6% (inactive)
14 | NC1=NC(=O)C2(COC(c3ccccc3Cl)OC2)S1 (centres undefined) | 13.6 | 19.2% (inactive)
15 | O=C1/C(=C\Nc2ccccc2)CCN1c1ncccn1 | 25.9 | 18.4% (inactive)
16 | COc1cc(C)c(C(C)C)cc1S(=O)(=O)n1ccnc1 | 38.5 | -120% (inactive)
17 | Cc1cc(C(=O)Nc2ccccc2N2CCOCC2)c2ccccc2n1 | 9.37 | 47.3% (inactive)
18 | O=C(c1ccc2c(c1)OCO2)N1CCOCC1 | 22 | -3.2% (inactive)
19 | C=CCNC(=S)NNc1ncnc2sc3c(c12)CC(C)(C)OC3 | 40.7 | -39.2% (inactive)
20 | Cc1nn(Cc2ccc(C(=O)N3N=C(C(F)F)CC3(O)C(F)F)cc2)c(C)c1[N+](=O)[O-] (centres undefined) | 62.5 | -61% (inactive)
21 | O=C(O)c1ccc(F)c(S(=O)(=O)Nc2ccccc2)c1 | 49.7 | -13.1% (inactive)
22 | CCSC(C)CC1C/C(=N/O)c2c(C)noc2C1 (centres undefined) | 43.5 | -15.9% (inactive)

Row | Compound | fraction fluorescence in grains | inhibition
23 | Cc1nc(-c2ccccc2)sc1-c1nc(-c2ccccc2)ncc1S(=O)(=O)c1ccccc1 | 41.3 | 7.6% (inactive)
24 | c1ccc(-c2noc(-c3cccs3)n2)nc1 | 20.2 | -19.7% (inactive)
25 | CCOC(=O)CN1C(=O)C(=O)c2cc(C)ccc21 | 50.7 | -31.2% (inactive)
26 | Cc1nnc(OCC(=O)NCCC2=CCCCC2)c2ccccc12 | 30.6 | 19% (inactive)
27 | C=CCn1c(C(C)NC(=O)CC)nc2ccccc21 (centres undefined) | 34.1 | -61.6% (inactive)
28 | Cc1ccc(C2NC(=S)NC3=C2N2CCC3CC2)cc1 (centres undefined) | 27.5 | 36.7% (inactive)
29 | COc1ccccc1NS(=O)(=O)N(C)C | 33.9 | -71.4% (inactive)
30 | Cc1cc2cc3c(cc2nc1SCC(=O)Nc1c(C)cccc1C)CCC3 | 26.1 | 30.7% (inactive)
31 | CCOc1ccccc1C1NC(=O)NC(C)=C1C(=O)OCc1ccco1 (centres undefined) | 36.7 | -10.5% (inactive)
32 | Cn1ccs/c1=N\S(=O)(=O)c1ccc(C(C)(C)C)cc1 | 37.7 | 0.2% (inactive)
33 | CSc1ccc(-c2c(C#N)c(N)nc3c2c(C)nn3-c2ccccc2)cc1 | 47.5 | -12.6% (inactive)
34 | c1ccc(Nc2n[nH]nc2-c2ccccc2)cc1 | 19.1 | -9.8% (inactive)
35 | COc1ccc(Cl)cc1C(=O)NCC#N | 28.6 | 27.9% (inactive)
36 | Cc1cc(C)cc(OCc2nnc(SCC(=O)Nc3ccccc3)o2)c1 | 15 | 15.8% (inactive)
37 | COc1ccc(OC)c(/C=N/NC(=O)CSc2nnc(C)n2-c2ccccc2)c1 | 32.4 | -7.5% (inactive)
38 | C/C(=C\C(=O)c1ccc(Br)cc1)N1CCCCC1 | 28.4 | 28.3% (inactive)
39 | CCOc1nc(NCCN2CCOCC2)nc(Nc2ccc(C)cc2)n1 | 42.7 | -6.3% (inactive)
40 | CCOc1ccc(NC(=O)CCC(=O)n2nc(C)cc2C)cc1 | 4 | 79.1% (active)
41 | O=C(CSCc1ccc(Cl)cc1)N1CCCCC1 | 25.4 | -26.2% (inactive)
42 | COc1ccc(NS(=O)(=O)c2ccc(NC(=O)C(C)(C(F)(F)F)C(F)(F)F)cc2)nn1 | 26.9 | -29.8% (inactive)
43 | Cc1cc(Cl)c(S(=O)(=O)N(C)C)cc1OCC(N)=O | 20.5 | -7.1% (inactive)
44 | CC1=C(C(N)=O)C(c2sccc2C)n2nnnc2N1 (centres undefined) | 60.2 | -59.3% (inactive)

Row | Compound | fraction fluorescence in grains | inhibition
45 | CCC(c1nnnn1Cc1ccccc1)N(Cc1cc2cc(OC)ccc2[nH]c1=O)CC1CCCO1 (centres undefined) | 3.01 | 83.8% (active)
46 | CCn1c(CNC(=O)c2ccccc2)nnc1SCC(=O)N1CCN(c2ccccc2)CC1 | 10.5 | 45.3% (inactive)
47 | Cc1ccn(C(CC(=O)c2ccc(Br)cc2)C(=O)O)n1 (centres undefined) | 10.2 | 68.3% (inactive)
48 | CC(=O)N1CCN(c2cccc(C)c2C)CC1 | 46.1 | -25.4% (inactive)
49 | Cc1cc(C)cc(NC(=O)c2cccc(NC(=O)C3C4CC5OC(=O)C3C5C4)c2)c1 (centres undefined) | 31 | -31.4% (inactive)
50 | COc1ccc(C(=O)Nc2nc(-c3ccc(OC)cc3)c(-c3ccc([N+](=O)[O-])cc3)s2)cc1 | 21.2 | 47.9% (inactive)
51 | O=C(Nc1cccc(NC(=O)c2ccco2)c1)c1cnccn1 | 17.1 | 4% (inactive)
52 | CCOC(=O)Cn1c2c(c(-c3ccccc3OC)cc1=O)CCCC2 | 9.78 | 75.9% (active)
53 | CCC(c1nnnn1Cc1ccco1)N(CCc1ccccc1)Cc1cc2ccc(OC)cc2[nH]c1=O (centres undefined) | 19.4 | 46.6% (inactive)
54 | Cc1nc2nc(C)c(CCC(=O)N3CCN(c4ccccc4)CC3)c(C)n2n1 | 38.5 | -21.5% (inactive)
55 | Cc1cccc(NC(=O)Cn2cc(C(=O)c3ccco3)c3ccccc32)c1 | 68.4 | -81.7% (inactive)
56 | CCS(=O)(=O)n1nc(-c2ccccc2)nc1SCc1ccccc1 | 24.1 | -44.5% (inactive)
57 | O=C(CSc1nnc(-c2cccs2)n1Cc1ccccc1)N1CCc2ccccc2C1 | 52.6 | -33.1% (inactive)
58 | CCOc1ccc2c(c1)C(c1ccc(C)cc1)=NNC(c1ccc(C)cc1)=N2 | 11 | 38.1% (inactive)
59 | CC1(C)CCc2nc(SCc3ccccc3)c(C#N)cc2C1 | 21.6 | -20.9% (inactive)
60 | COc1cccc2c(=O)n(CC(=O)N3CCCCCC3)ccc12 | 40.9 | -22% (inactive)
61 | COc1ccc(C2CC(=O)C=C(NCC3CCCO3)C2)cc1 (centres undefined) | 23.6 | 30.2% (inactive)
62 | COc1ccc(C2C(C(C)=O)=C(O)C(=O)N2Cc2cccnc2)cc1 (centres undefined) | 15.5 | 17.5% (inactive)
63 | Cc1cccc(C)c1-n1c(C)cc(/C=C2\C(=O)NN(c3ccccc3)C2=O)c1C | 26.9 | 30.9% (inactive)
64 | O=C(c1ccccn1)c1ncc(C(F)(F)F)cc1Cl | 11.8 | 69.6% (inactive)
65 | COc1cc(/C=C(\C#N)c2nc3c(s2)CC(C)CC3)ccc1O (centres undefined) | 38.1 | 4% (inactive)
66 | c1ccc(CSc2nnc(-c3ccco3)n2Cc2ccccc2)cc1 | 21.2 | -3.2% (inactive)

Row | Compound | fraction fluorescence in grains | inhibition
67 | Cc1ccc2cc(CCNC(=O)c3ccc4c(c3)OCO4)c(=O)[nH]c2c1 | 49.1 | -20% (inactive)
68 | Cc1cccc(NC(=O)CSc2nc3c(c(=O)[nH]2)CCCC3)c1C | 17.3 | 10.8% (inactive)
69 | Cc1ccc(C(=O)N/C(=C/C=C/c2ccccc2)C(=O)NCc2ccco2)cc1 | 45.3 | -47.5% (inactive)
70 | COC(=O)[C@@H](NC(=O)Nc1cc(Cl)ccc1C)C(C)C | 45.5 | -4.8% (inactive)
71 | Cc1noc(COc2ccccc2OCc2onc(C)c2Cl)c1Cl | 24.8 | -49.4% (inactive)
72 | COc1ccccc1NC(=O)CSc1nnc(C)n1CC1CCCO1 (centres undefined) | 15.8 | 17.7% (inactive)
73 | O=c1c2ccccc2nc2n1C(CSCc1ccccc1)CS2 (centres undefined) | 35.3 | 8.1% (inactive)
74 | CCC(=O)c1ccc(OCC(O)CN2CCN(c3cccc(C(F)(F)F)c3)CC2)cc1 (centres undefined) | 27.8 | -52.7% (inactive)
75 | CCC(c1nnnn1Cc1ccco1)N(Cc1cc2cc(OC)ccc2[nH]c1=O)C1CCCCC1 (centres undefined) | 12.1 | 36.8% (inactive)
76 | O=C(CSc1nnc(-c2cccs2)n1-c1ccccc1)NCc1ccco1 | 19.3 | -12.1% (inactive)
77 | CCOC(=O)C(C)Oc1cccc2c(=O)n(CC(=O)N3CCc4ccccc43)ccc12 (centres undefined) | 44.7 | -33.2% (inactive)
78 | Cc1ccccc1NC(=O)c1cnn(-c2ccccc2)c1NC(=O)c1ccco1 | 65.2 | -45.9% (inactive)
79 | COc1ccc(C(CNC(=O)c2cccnc2SC)N2CCOCC2)cc1 (centres undefined) | 16.3 | 9.2% (inactive)
80 | CCCC(=O)N1CCc2[nH]c3ccccc3c2C1 | 26.6 | 21.6% (inactive)
81 | COc1ccc(CNC(=O)C2CCC(CNc3c(N4CCOCC4)c(=O)c3=O)CC2)cc1 (centres undefined) | 33 | 10.7% (inactive)
82 | CC(C)c1nc(N2CCOCC2)c(C#N)c2c1COC(C)(C)C2 | 31.9 | 13.4% (inactive)
83 | Cc1ccc2[nH]c3c(=O)n(Cc4ccccn4)cnc3c2c1 | 21.3 | 46.1% (inactive)
84 | CCN1C(=O)/C(=C2/Sc3ccc(OC)cc3N2C)SC1=Nc1ccc(C)cc1 | 17.9 | -1.7% (inactive)
85 | Cc1cccc(-c2nc3c(c(SCC(=O)N4CCOCC4)n2)CCCC3)c1 | 18.5 | -1.6% (inactive)
86 | COC(=O)c1cccc(NC(=O)CSc2nc(C)cc(=O)[nH]2)c1 | 13.9 | 27.8% (inactive)
87 | CCC(c1nnnn1Cc1ccco1)N(CCc1ccccc1)Cc1cc2cccc(C)c2[nH]c1=O (centres undefined) | 4.66 | 75.8% (active)
